In all, about 66,000 compounds went through this assay and about 960 (1.5%) showed an effect of 50% or more. The list comes from a sample in which strong results are over-represented; it also holds similar structures and randomly drawn compounds.
System: Trypanosoma brucei
Assay: Trypanosoma brucei 72 hour study
Assay type: functional, organism-based
Set-up: scale not given: in the data most compounds retested in dose-response had high values

Structure (SMILES)	Percent Effect (30.3 µM, […]) [%]	Percent Effect (30 µM, 30.03 µM) [%]
COc1cc(CCC(=O)N2CCC(c3cc4ncc(C)nc4[nH]3)C2)on1 (configuration not stated)	31.83	
Cn1cc(CN2CCCC(CCc3ccccc3C(F)(F)F)C2)cn1 (configuration not stated)		-18.52
CN(CC1COc2ccccc2O1)C(=O)C1=NN(C)C(=O)CC1 (configuration not stated)		-29.23
O=C(O)C(F)(F)F.O=C(O)C(F)(F)F.O=C(O)C(F)(F)F.OCCN1CCC2(CC1)CC(NCc1ccccn1)c1ccccc1O2 (configuration not stated)		-31.61
COc1cccc([C@@H]2N[C@H](c3nccs3)Cc3ccsc32)c1OC	100.1	
CC(NC(=O)Nc1nccs1)C(=O)NC1CCCC1 (configuration not stated)		-0.2762
CC(=O)NC1CCN(c2ccnc(C3CCNCC3)c2)CC1.O=C(O)C(F)(F)F	-10.98	
CC(C)N1CCCC1c1cc(CO)[nH]n1.O=CO (configuration not stated)	-7.818	
CN(C(=O)c1ncn2c1CN(C)S(=O)(=O)c1ccccc1-2)C1CC1.O=C(O)C(F)(F)F		-19.09
O=C(Nc1ccccc1)c1ccc2c(c1)C1(CCCCC1)CN2.O=C(O)C(F)(F)F	97.07	
CSc1ccc(-c2nc(CN3C[C@@H](C)NC[C@@H]3C)c(C)o2)cc1	65.6	
Fc1cnc(N2C[C@H]3CCC[C@@]3(COc3ccccn3)C2)nc1.O=C(O)C(F)(F)F.O=C(O)C(F)(F)F		83.95
CN1CCCC1c1cc2cccnc2n1Cc1ccc(F)cc1.Cl (configuration not stated)	-6.063	
Cl.Cl.O=C(NCc1cncc2c1CCN(C1CCOC1)C2)c1ccco1 (configuration not stated)	-14.18	
CN(C)C[C@@H]1CCC[C@@H]2CN(c3ncccn3)C[C@@H]21.O=C(O)C(F)(F)F	-12.16	
CCOc1cc(CNC(=O)c2cnn(CC)c2C(F)(F)F)ccn1		1.219
O=C(Nc1ccncc1)NC1CCN(c2ccccc2OC(F)F)C1 (configuration not stated)		57.33
O=C(C1CCCC1)N1CCC2(CC1)COCCN2CC1CC1.O=C(O)C(F)(F)F	-13.33	
Cc1ccc(C(=O)N2C[C@H]3CCC[C@@]3(COc3ccccn3)C2)nc1.O=C(O)C(F)(F)F.O=C(O)C(F)(F)F		43.42
NC(=O)CNC(=O)c1ccc(CNCc2ccc(F)cc2F)cc1		-29.88
CC(=O)N(C)C1CCN(C(=O)c2cccc3c2ccn3C)CC1	1.635	
CN(C)C(=O)CN1CCC(c2c(C(N)=O)sc3ncccc23)C1 (configuration not stated)	-20.96	

Structure (SMILES)	Percent Effect (30.3 µM, […]) [%]	Percent Effect (30 µM, 30.03 µM) [%]
CN(C)CCn1c([C@@H]2CCCO2)cc2cccnc21.Cl	-17.47	
Cc1nc(N)nc(C)c1CC(=O)NCc1ccc2nonc2c1		-40.59
Fc1cnc(N2CCCC3(COCCN(c4nccs4)C3)C2)nc1.O=C(O)C(F)(F)F.O=C(O)C(F)(F)F (configuration not stated)		60.81
Cc1nc(CN2CCC3(CC2)NC(=O)CC3c2ccccc2)cs1.O=C(O)C(F)(F)F (configuration not stated)	10.42	
Cc1cc(N2CCC(N(C)C(=O)c3ccccc3F)CC2)nc(C)n1		-12.35
O=C(O)C(F)(F)F.O=C(O)C(F)(F)F.c1cncc(N2CCCC3(CCN(CCN4CCCC4)CC3)C2)c1	-7.746	
O=C1OCCN1CCCN1CCCC1c1ccc(O)cc1 (configuration not stated)	-41.53	
COc1cccc(-c2cc(NCC(=O)O)nc3[nH]ccc23)n1	-16.38	
Cc1cc(C(F)(F)F)nn1CC(C)C(=O)Nc1cccnc1 (configuration not stated)	-4.531	
C[C@@H]1CN(Cc2cccnc2)C[C@]12CCN(CCN1CCCC1)C2=O.O=C(O)C(F)(F)F.O=C(O)C(F)(F)F.O=C(O)C(F)(F)F	-30.87	
CS(=O)(=O)N1C[C@H]2CCC[C@@]2(COc2ccccn2)C1.O=C(O)C(F)(F)F		-36.44
CC(C)N1CCO[C@@H]2CN(C(=O)Cc3cccs3)CC[C@@H]2C1.O=C(O)C(F)(F)F	-84.63	
C/N=C1\c2cc3cc(OC)ccc3n2CCN1Cc1ccccc1.O=C(O)C(F)(F)F		28.46
CCNc1nc(-c2cccnc2)c(-c2ccnc(NS(C)(=O)=O)n2)s1	1.048	
CCNC(=O)[C@@H]1C[C@@H](N)CN1Cc1ccc(Sc2ccc(C)cc2)o1	100.1	
CN(C)c1ncc(-c2ccc(F)cc2)c(C2CNCCO2)n1.Cl (configuration not stated)	29.73	
CCc1ccc(-c2cc(C(F)(F)F)nc(N3CCC(N)CC3)n2)cc1	100.3	
CCS(=O)(=O)N1Cc2ccccc2CC1C(=O)OCc1c(C)noc1C (configuration not stated)		-54.09
CN1CCCC(c2ccnc(C(=O)NC3CC3)c2)C1 (configuration not stated)	-4.506	
Cc1nc(C2(O)CCCNCC2)sc1CCOc1ccccc1.Cl (configuration not stated)	41.97	
Cn1cc(-c2csc(N3CCCCCC3)n2)cn1		99.99
COc1cccc(Nc2nc(C3CCCNC3)c3ccccn23)c1.Cl (configuration not stated)	-1.342	

Structure (SMILES)	Percent Effect (30.3 µM, […]) [%]	Percent Effect (30 µM, 30.03 µM) [%]
Cc1nc(CN2CCO[C@@H]3CN(Cc4nccs4)C[C@@H]3C2)cs1.O=C(O)C(F)(F)F.O=C(O)C(F)(F)F		45.29
COc1ccnc(NC(=O)c2cscn2)c1		7.926
CC(=O)N1CCN(C(=O)c2cnc(OC(C)C)c(Cl)c2)CC1	-3.997	
Cc1ccc(S(=O)(=O)Nc2ccc(=O)n(C)c2)c(Br)c1	-36.73	
CC[C@@H](CO)Nc1nccc(-c2c[nH]c3cc(C(=O)OC)ccc23)n1	72.65	
FC1(F)CCN(Cc2ccccn2)CC12CCN(c1ncccn1)C2.O=C(O)C(F)(F)F (configuration not stated)	-64.14	
Cc1cc(F)cc2c(N3CCS(=O)(=O)CC3)c(C#N)cnc12	6.61	
COc1ccc(C(=O)C2CCCN(c3cc(OC)ncn3)C2)c(C)c1 (configuration not stated)	25.96	
Cc1nn(CC(=O)N2CCN(Cc3cn(C)nc3C)CC2)cc1Br		-22.12
Cc1ccc(S(=O)(=O)N2CCC(S(=O)(=O)c3nncn3C)CC2)cc1C		-15.11
COc1cc(C(=O)NCC2(N(C)C)CCN(C)CC2)c2ccccc2n1	-18.58	
COCCN1CCC(CNC(=O)C2(c3cccc(Cl)c3)CC2)C1 (configuration not stated)	10.42	
Cc1cc(C)c(CNC(=O)NCc2ccc(F)cc2)c(=O)[nH]1	-10.32	
Cc1ccc(CN2CCC3(CC2)CC(c2cccnc2)C(=O)N3C)o1.O=C(O)C(F)(F)F.O=C(O)C(F)(F)F (configuration not stated)	-49.66	
O=C(Cc1cccc(F)c1F)NC1COc2ccccc2C1=O (configuration not stated)	-49.3	
Cc1cc(C)n(CCCn2cncc2-c2ccc3c(c2)CC(C)N3C)n1.Cl (configuration not stated)	83.42	
Cc1cc(C2CCCN2Cc2ccn(C)c(=O)c2)on1 (configuration not stated)	6.831	
O=C(O)C(F)(F)F.O=C1N(CC2CC2)CCC12CCN(c1ncccn1)CC2	-19.41	
CC(O)(CNC(=O)c1cccnc1-n1cccn1)c1ccsc1 (configuration not stated)		-28.28
Cc1n[nH]cc1CNC1(Cc2ccc(Br)cc2)CCCCC1	80.83	
COCCn1ccc2cc(NC(C)=O)ccc21		20.32
COCCCN(C)c1cc(C(F)(F)F)nc(-c2cccnc2)n1		14.1

Structure (SMILES)	Percent Effect (30.3 µM, […]) [%]	Percent Effect (30 µM, 30.03 µM) [%]
O=C(C1CCCC1)N1C[C@@H]2CCN(c3cnccn3)C[C@@H]2C1.O=C(O)C(F)(F)F	-13.6	
O=C(O)C(F)(F)F.O=C(O)C(F)(F)F.O=C(c1ccsc1)N1C[C@@H]2OCCN(CCN3CCCC3)[C@@H]2C1	-142.2	
Cc1ccccc1C(=O)N1CCOCC1CN(C)C.O=CO (configuration not stated)	13.8	
CN(Cc1ccncc1)C1COC2(CCN(Cc3ccsc3)CC2)C1.O=C(O)C(F)(F)F.O=C(O)C(F)(F)F.O=C(O)C(F)(F)F (configuration not stated)		11.15
CC1=Nc2c(c(=O)[nH]n2C2CCCC2)C(c2ccc(O)cc2)S1 (configuration not stated)		-3.6
COc1ccc2c(c1)c(-c1nc(N(C)C)ncc1CN)cn2C	100.6	
COc1cccc(-c2ccnc(C3CCNCC3)c2)c1	-11.36	
CC1=C(C#N)C(=O)NC(=O)/C1=C\c1c(C)nn(-c2ccccc2)c1O	8.75	
O=C(O)C(F)(F)F.O=C([C@H]1CC[C@@H]2[C@@H](CCN2C2CCCCC2)O1)N1CCOCC1	2.517	
Cc1cc(C)cc(OCC(O)CN2CCN(c3nccs3)CC2)c1 (configuration not stated)		-27.85
Cc1cccnc1NCCNC(=O)c1cnc(-c2ccccn2)nc1O		99.84
CN(C)S(=O)(=O)c1cccc(CNc2cc(CO)ccc2Cl)c1	18.15	
Cc1cccc(-c2cc(-c3c(C)nn(CCO)c3C)c(C#N)c(N)n2)c1	57.96	
O=C(Cc1cccc(F)c1)N1CCc2ncnc(NC3CC3)c2CC1.O=C(O)C(F)(F)F	-65.72	
CCCc1nnc(NCCc2noc(C3CCC3)n2)o1		-16.87
COc1cc(N2CCC3(CCN(Cc4cccnc4)C3=O)C2)ncn1 (configuration not stated)	-84.3	
CCn1cc(-c2cc(-c3cc(CN(C)C)cs3)nc(N)c2C#N)c(C)n1		-4.566
CC(C)C(=O)N1CCC(n2nc(-c3ccco3)ccc2=O)CC1	-15.18	
O=C(O)C1CCCN1c1nc(-c2ccc(Cl)c(Cl)c2)cc(C(F)(F)F)n1 (configuration not stated)		-7.275
CN(CCn1cnnc1)S(=O)(=O)c1ccc(C(F)(F)F)nc1		-27.18
Cc1cccc(CNC2CCCc3c2cnn3C)c1.Cl (configuration not stated)		5.756

From ChEMBL document CHEMBL3988442, “University of Dundee, Small-Polar-MMV Screening Library” (2021)
